# Screens (PubChem BioAssay)
# DT40 TDP1 CPT = growth inhibition of DT40 Tdp1-/-;hTDP1 cells with camptothecin (screen for TDP1 inhibitors); chicken DT40 Tdp1-/-;hTDP1 cells + 20 nM CPT, ATP luminescence, 48 h; Potency, µM (top dose mostly 46.2 µM), inactives show at the top dose activity change, negative = growth inhibition, most hits filed as inhibitors; 420,000 compounds, 12% hits; note: potency is the fitted concentration of half-maximal effect; nearly all actives have a fitted effect of over 55% in size
#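 Chicken DT40 Tdp1-/- cells complemented with human TDP1, 400 cells/well, exposed to compounds plus 20 nM camptothecin for at least 48 h at 37 C; viability read as ATP content by CellTiter-Glo luminescence.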
# HT1080 IDH1KD tx = kills HT-1080 cells with IDH1 knockdown. HT-1080 IDH1 knockdown viability, ATP luminescence, 48 h. Potency, µM (doses to about 46.1 µM), inactives show at the top dose activity, negative = toxicity, actives largely listed as cytotoxic. 360,000 compounds, 2% hits;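 note: potency is the fitted concentration of half-maximal effect; 0% = DMSO wells and -100% = cell-free medium wells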
#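 Cytotoxicity counter-line: IDH1KD HT-1080, 48 h, CellTiter-Glo. Curves classed by r2, magnitude and activity.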
# DT40 TDP1 no CPT = qHTS for Inhibitors of human tyrosyl-DNA phosphodiesterase 1 (TDP1): qHTS in cells in absence of CPT; DT40 Tdp1-/- hTDP1 cells, no CPT, ATP luminescence, 48 h; Potency, µM (titrated, usually from 46.2 µM), for inactives: at the top dose activity change, negative = growth inhibition, actives largely listed as inhibitors; 420,000 compounds, 15% hits; note: potency is the fitted concentration of half-maximal effect; nearly all actives have a fitted effect of over 55% in size
#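 Readout: luminescence from CellTiter-Glo after 30 min in the dark at RT. Cells: DT40 Tdp1-/- with stable hTDP1, 400/well. Exposure: compounds alone, ≥48 hr, 37 °C.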
# HT1080NT lethal = kills 2HG-producing HT-1080-NT fibrosarcoma cells; 360,000 compounds, 1.6% hits; HT-1080-NT fibrosarcoma viability, CellTiter-Glo ATP luminescence, 48 h; Potency, µM (titrated, usually from 46.1 µM), for inactives: top-dose activity, negative = less viability, most hits filed as cytotoxic;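 note: NT is the 2HG producing partner of a matched IDH1 knockdown line; potency is the fitted concentration of half-maximal effect; 0% = DMSO-treated cells and -100% = media-only wells without cells; nearly all actives have a fitted effect of over 55% in size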
#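 750 cells/well, RPMI + 5% FBS; 2 h settle, compound pin-transfer, 48 h at 37 degrees C. CellTiter-Glo 10 min RT, luminescence. Normalized to DMSO and media-only wells.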
# IL1B secr inh = blocks inflammasome-driven IL-1 beta release | THP-1 LPS/ATP IL-1B secretion, AlphaLISA, 16 h; stronger effect = lower value | activity change, % at 57.5 µM | 360,000 compounds, 4.7% hits | AID 743279; in the data active = activity change below about -50%; inconclusive = mostly about -30% to -49%
#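 THP-1 cells pretreated 1 hr with compounds (up to 57.5 uM final), then stimulated with LPS (250 ng/mL final) plus ATP (1.25 mM final); secreted IL-1B measured by AlphaLISA after 16 hr, decreased signal indicating inhibition.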
# Starred values were filed as active, the others as inactive; ? = inconclusive; · = not tested or not shown; ! = not active in a repeat; [ ] = remark or other dose. The list is not random: actives were taken first. Their share in the collection is about 19%. Unless noted, calls come from the whole dose curve; as a rule, active = well fitted curve in the direction sought with a large enough effect; inconclusive = small, poorly fitted or top-dose-only effect, or another doubt; inactive = no such curve, though single readings can be large; an effect the other way counts as inactive or inconclusive. Unless noted, % is set by controls: 0 for no effect and ±100 for the full control effect.
SMILES,DT40 TDP1 CPT,HT1080 IDH1KD tx,DT40 TDP1 no CPT,HT1080NT lethal,IL1B secr inh
C/C(=N\NC(=S)NC(C)C)c1cccc([N+](=O)[O-])c1,0.92µM*,5%,0.92µM*,10%,-7
CSCC[C@H](NC(=O)OC(C)(C)C)C(=O)N/N=C/c1ccc2nccnc2c1,?,-16%,12µM*,-21%,19
COc1ccc(NS(=O)(=O)c2ccc(N3CCOCC3)c(NC(=O)C(C)C)c2)cc1,16µM*,-9%,18µM*,-11%,5
COc1ccc(N2C(=O)/C(=C\c3ccco3)N=C2SCC(=O)NC(C)(C)C)cc1Cl,?,-8%,?,3%,?
O=C(NCC1CCC2(CCN(Cc3cccc4cccnc34)CC2)O1)c1ccco1 (stereo not given),-2%,·,-19%,·,·
COC(=O)c1cc(Br)c(=O)n(CCC2=CCCCC2)c1,21µM*,7%,?,5%,17
Cc1cc(C(=O)N2CCCC(C)(C(=O)NS(=O)(=O)C3CC3)C2)n(C(C)(C)C)n1 (stereo not given),8.2µM*,?,5.2µM*,23%,0
CC1CCN(c2nn3c(=O)c(C(=O)NCCc4ccccc4)cnc3s2)CC1,9.2µM*,·,?,·,·
COc1cccc(NC(=O)c2oc3ccc(S(=O)(=O)N4CCOCC4)cc3c2C)c1,15µM*!,-14%,13µM*,-10%,-10
CCOCCCNC(=O)C(c1ccccc1)N(Cc1cccs1)C(=O)CNC(=O)c1ccccc1 (stereo not given),?,-11%,?,-8%,-2
CCN1CCc2c(sc(NC(=O)c3ccc(S(=O)(=O)N4CCOCC4)cc3)c2C(=O)OC)C1,8.2µM*,?,?,?,-5
COc1ccc(/C=N/NC(=O)CN2CCCc3ccccc32)c(OC)c1,8%,-22%,?,15%,21
CCN1CCN(Cc2c(C)[nH]c3ccc(OC)cc3c2=O)CC1,-6%,14%,?,10%,19
CCCCS(=O)(=O)NC(=O)C1(C)CCN1C(=O)C/C=C/c1ccccc1 (stereo not given),-7%,28%,-9%,?,0
C/C(=C\c1ccccc1)C(=O)NCCc1ccccc1,1%,23%,-8%,18%,-6
COc1cc(OC)c2ccc(=O)oc2c1C(CCN1CCCC1)c1ccc(N(C)C)cc1 (stereo not given),9.2µM*,-5%,?,-2%,-2
COc1ccccc1-c1ccc(SCC(=O)NC2CCCCC2)nn1,-11%,13%,-21%,11%,0
CCCCCC(=O)Nc1nc(C)c(-c2csc(Nc3cc(OC)ccc3OC)n2)s1,4.1µM*,?,2.9µM*,?,35
COCCOC(=O)c1[nH]c2c(c1C)C(=O)CC(c1ccc(N(C)C)cc1)C2 (stereo not given),-28%,1%,?,4%,-12
CCc1ccccc1N1CC(C(=O)Nc2cc(C)on2)CC1=O (stereo not given),-1%,7%,-1%,?,12
COc1ccc(NC2=C(c3ccc(OC)cc3)C(=O)c3ccccc32)cc1,3.7µM*,6%,?,-11%,0
COCCCNC(=O)C1CCN(c2nc3ccc(C)cc3[nH]2)CC1,-16%,·,-14%,·,·
O=C(Cn1nc(Cc2cccnc2)c2ccccc2c1=O)N1CCN(c2ccccn2)CC1,-17%,-3%,-17%,3%,-17
Cc1cccc(-n2c(=S)[nH]c3nc4c(cc3c2=O)COC(C)(C)C4)c1,6%,23%,-24%,3%,·
CCOC(=O)c1c(C)[nH]c(C(=O)N2CCC(C(=O)OCC)CC2)c1C,-19%,11%,11%,-2%,16
SMILES,DT40 TDP1 CPT,HT1080 IDH1KD tx,DT40 TDP1 no CPT,HT1080NT lethal,IL1B secr inh
CNS(=O)(=O)c1cc(OC)c(OC)cc1CC(=O)OC,26%,1%,2%,-1%,-19
Cc1ccc(C(=O)Nc2nc(=O)n(C(=O)c3ccccc3C)s2)cc1,12µM*,?,13µM*,?,-65*
COc1ccccc1C(=O)Nc1nnc(SCc2cc(=O)c3ccccc3[nH]2)s1,15µM*,·,15µM*,·,·
O=C(Nc1cccc(Cl)c1)Nc1ccc2c(c1)OCO2,?,?,16µM*,?,?
O=c1c2ccccc2cnn1Cc1nnc(-c2cccs2)o1,-17%,0%,?,2%,26
COc1cccc2oc3ccc(C#CC4(N)CCCCC4)cc3c(=O)c12,7.3µM*,-6%,3.7µM*,-1%,-97*
Cc1cccc(N2CCN(C(=O)Cn3nc(Cc4cccnc4)c4ccccc4c3=O)CC2)c1C,13µM*,·,8.2µM*,·,·
Cc1ccc(Cl)cc1Nc1nn2c(=O)c3ccc(C(=O)NC(C)c4ccccc4)cc3nc2s1 (stereo not given),6.5µM*,·,3.3µM*,·,·
N#CC1=C(N)Oc2c(ccc3ccccc23)C1c1cccs1 (stereo not given),0.56µM*,1.3µM*,0.63µM*,2µM*,55
Cc1ccc(O)c(NC(=O)c2onc(C)c2Cl)c1,-7%,0%,-28%,-3%,-15
CC1(Oc2ccc3ccccc3c2)CCN(Cc2cccn2-c2nccs2)C1 (stereo not given),29µM*,15µM*,23µM*,21µM*,-18
CC(=O)c1ccc(OCC(=O)N2CCN(S(=O)(=O)c3ccc(C)cc3C)CC2)cc1,?,-10%,?,0%,0
Cc1ccc(N2C(=O)CC(N(CCc3ccccc3)C(=S)Nc3ccc(N(C)C)cc3)C2=O)cc1 (stereo not given),18µM*,?,?,-8%,?
CC(=O)c1ccc(F)c(-c2cc(C)cc3c2OC(CNC(=O)C2CCCCN2C)C3)c1 (stereo not given),-6%[9.04 µM],·,?,·,·
O=C(c1c(O)c2ccc(Cl)cc2[nH]c1=O)C1CC1,9%,·,2%,·,·
O=C(NC(=S)N1CCN(Cc2ccccc2)CC1)c1ccco1,-17%,13%,-16%,5%,27
Cc1cccc(C(=O)N2CCC(=O)N(C(COCc3cccc(Cl)c3)Cc3ccccc3)CC2)c1 (stereo not given),?,-16%,16µM*,-18%,-29
CCc1ccc(Sc2cc(C(=O)NCCCN3CCC(C)CC3)c3ccccc3n2)cc1,16µM*,·,16µM*,·,·
